The values below come from PubChem BioAssay AID864 (The Scripps Research Institute Molecular Screening Center, 2007).

This is one part of the list. Unmarked numbers belong to inactive results. No stated cut-off is given here; in the data, active means activation above about 8.4%; inactive means the rest.

The experiment addresses Galanin receptor type 2 (Homo sapiens) (UniProt O43603). The experiment can be described thus: activators of human galanin receptor 2 – cell-based, confirmation (AID 864).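 Further: 0% = buffer-only vehicle wells and 100% = full reference agonist response.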 The following applies: GALR2-expressing cells, agonist activation; at 5.6 µM; active compounds read high.

Sequence of Galanin receptor type 2 (Homo sapiens) (O43603 whole entry, looked up): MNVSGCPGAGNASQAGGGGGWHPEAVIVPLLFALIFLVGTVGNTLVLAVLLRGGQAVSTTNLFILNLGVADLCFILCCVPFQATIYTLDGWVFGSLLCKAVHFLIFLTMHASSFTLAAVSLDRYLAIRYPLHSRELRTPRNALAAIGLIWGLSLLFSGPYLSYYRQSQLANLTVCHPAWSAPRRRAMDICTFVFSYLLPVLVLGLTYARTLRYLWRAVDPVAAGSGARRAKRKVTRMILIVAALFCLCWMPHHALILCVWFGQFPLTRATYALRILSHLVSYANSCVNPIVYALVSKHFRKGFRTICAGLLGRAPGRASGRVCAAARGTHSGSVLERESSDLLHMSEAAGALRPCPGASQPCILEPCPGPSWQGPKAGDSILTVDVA

For `Cc1cccc(N2C(=O)NC(=O)/C(=C\c3cnn(-c4ccccc4)c3)C2=O)c1`, the activation is -0.18%.
